hNpr1 antagonist – antagonists of human natriuretic peptide receptor Npr1; P16066; AID 1347048; Potency, µM (highest dose often 46.3 µM), usual class: inhibitors; 1.6% of 76,000 active; HEK293 hNpr1 GloSensor cGMP, ANP-stimulated luminescence; calls by dose curve; further: nearly all actives have a fitted effect of over 60% in size
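Compound pre-incubated 30 min at room temperature on GloSensor-loaded HEK293 cells stably carrying hNpr1 and the pGS-40F cGMP biosensor. Stimulation uses hNppA at 0.1 nM final; luminescence is taken at baseline and 20 min post-agonist.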
GPT2 inhibitor – GPT2 alanine aminotransferase inhibition; Recombinant GPT2, coupled pyruvate oxidase/HRP Amplex Red fluorescence; Q8TD30; Potency, µM (series often up to 57.7 µM), usual class: inhibitors; AID 1671188; 0.25% of 100,000 active; further: nearly all actives have a fitted effect of over 60% in size
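Inhibition is scored from Amplex Red fluorescence generated when pyruvate oxidase and HRP act on pyruvate released by GPT2. Reactions contain 10ng/uL enzyme, 250uM a-KG and 2mM L-alanine and run 30 min at room temperature.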
3T3 cytotox – cytotoxic compounds in NIH 3T3 cells; NIH 3T3 viability, CellTiter-Glo ATP luminescence, 48-72 h; Potency, µM (highest dose often 96.7 µM), usual class: inhibitors; 4.3% of 94,000 active; further: nearly all actives have a fitted effect of over 55% in size
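Mouse fibroblast NIH 3T3 cells, 400 per well, received compound via pintool and were incubated for 48 or 72 hr prior to CellTiter-Glo ATP luminescence measurement.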
HEK293 tox – HEK 293 cell cytotoxicity; HEK 293 viability, ATP luminescence (CellTiter-Glo), 48-72 h; Potency, µM (doses to about 115 µM), actives largely listed as inhibitors; 6.6% of 94,000 active; AID 1345083; further: nearly all actives have a fitted effect of over 60% in size
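250 HEK 293 cells/well; compound by pintool; incubated 48 or 72 hr at 37 degree Celsius; CellTiter-Glo added, 10 min RT, luminescence imaged.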
FLuc inh-1 – inhibitors of firefly (Photinus pyralis) luciferase | Potency, µM (titrated, usually from 115 µM), usual class: inhibitors | AID 1347043 | 2.5% of 76,000 active | purified P. pyralis luciferase, luminescence, biochemical | P08659; further: nearly all actives have a fitted effect of over 65% in size
Target sequence (P08659 whole entry, looked up): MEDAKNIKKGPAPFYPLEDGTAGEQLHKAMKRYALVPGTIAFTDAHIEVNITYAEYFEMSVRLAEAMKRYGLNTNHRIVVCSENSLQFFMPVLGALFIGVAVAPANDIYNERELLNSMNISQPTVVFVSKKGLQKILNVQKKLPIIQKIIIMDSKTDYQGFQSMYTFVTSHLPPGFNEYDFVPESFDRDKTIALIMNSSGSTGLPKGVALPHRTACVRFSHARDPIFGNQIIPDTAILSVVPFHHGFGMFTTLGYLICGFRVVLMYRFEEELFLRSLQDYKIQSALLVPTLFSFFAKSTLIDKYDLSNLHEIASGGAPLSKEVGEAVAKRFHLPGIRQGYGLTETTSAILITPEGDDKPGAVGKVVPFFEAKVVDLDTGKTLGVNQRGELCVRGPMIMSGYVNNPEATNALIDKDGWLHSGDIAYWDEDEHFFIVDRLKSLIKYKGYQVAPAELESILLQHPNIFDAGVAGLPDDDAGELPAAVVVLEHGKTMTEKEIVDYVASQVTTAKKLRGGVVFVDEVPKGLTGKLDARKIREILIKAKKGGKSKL
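Cell-free enzyme assay, 10nM P. pyralis luciferase, luciferin and ATP each at 10uM. Inhibition profiled over a 6-point titration, read as luminescence.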
FLuc SDR no ATP – binders stabilizing firefly luciferase, without ATP. AID 1963318. Potency, µM (series often up to 32.7 µM), actives largely listed as activators. shares compounds with FLuc inh-1. 7.8% of 1,300 active. Purified FLuc-C-HiBiT, Nano-Glo HiBiT luminescence, no ATP; further: nearly all actives have a fitted effect of over 55% in size
FLuc SDR ATP – firefly luciferase binding stabilization, ATP added; shares compounds with FLuc inh-1; purified FLuc-C-HiBiT + ATP, HiBiT complementation luminescence; Potency, µM (series often up to 32.7 µM), most hits filed as activators; 8.7% of 1,300 active;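 further: signal reports ligand binding via conformational change of the enzyme rather than luciferase catalysis; nearly all actives have a fitted effect of over 55% in size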
FLuc inh-2 – firefly luciferase enzyme inhibition | purified FLuc-C-HiBiT enzyme, luciferin luminescence | shares compounds with FLuc inh-1 | Potency, µM (doses to about 32.7 µM), usual class: inhibitors | 42% of 1,300 active; further: nearly all actives have a fitted effect of over 70% in size
Hits are given with their value; [ ] = dose if it differs, or a comment. Most compounds without a hit are left out; they make up all but 10% or so of the library. Unless noted, the call rests on the fitted dose curve; in most records, active means well fitted curve in the direction sought with a large enough effect; inconclusive means small, poorly fitted or top-dose-only effect, or another doubt; inactive means no such curve, though single readings can be large; an effect the other way counts as inactive or inconclusive.

Results for O=C(Nc1cccc(-c2ccc(N3CCOCC3)nn2)c1)Nc1ccc2c(c1)CCC2 ?
hNpr1 antagonist: inconclusive; GPT2 inhibitor: inactive; 3T3 cytotox: inactive; HEK293 tox: inconclusive; FLuc inh-1: 0.891µM; FLuc SDR no ATP: inactive; FLuc SDR ATP: inconclusive; FLuc inh-2: 2.79µM

How did CCOc1cc(C)c(CN2CCC3(C2)CN(C)C(=O)O3)cc1C(C)C (configuration not stated) do in these assays?
hNpr1 antagonist: inactive; GPT2 inhibitor: inactive[11.5 µM]; 3T3 cytotox: inconclusive; HEK293 tox: inconclusive; FLuc inh-1: inactive

Results for O=C(NC1CCN(Cc2ccc(-c3ccsc3)cc2)C1)C1CC1 (configuration not stated) ?
GPT2 inhibitor: inactive; 3T3 cytotox: inconclusive; HEK293 tox: inconclusive

How did CN1c2cc(C(=O)Nc3cccc(F)c3)ccc2C(=O)N2CCCCCC21 (configuration not stated) do in these assays?
hNpr1 antagonist: inactive; GPT2 inhibitor: inactive; 3T3 cytotox: inconclusive; HEK293 tox: inconclusive; FLuc inh-1: 8.91µM; FLuc SDR no ATP: inactive; FLuc SDR ATP: inactive; FLuc inh-2: inconclusive

How did O=C(NCc1ccc(F)cc1)N1CC(Oc2ccc(-c3nc(-c4ccccc4)no3)cc2)C1 do in these assays?
hNpr1 antagonist: 0.63µM; GPT2 inhibitor: inactive; 3T3 cytotox: inactive; HEK293 tox: inconclusive; FLuc inh-1: 2.2µM; FLuc SDR no ATP: inactive; FLuc SDR ATP: inactive; FLuc inh-2: inactive

How did CC(=O)N1CCNc2cc(-c3cccc(F)c3)ncc2C1 do in these assays?
FLuc SDR no ATP: inactive; FLuc SDR ATP: inactive; FLuc inh-2: inconclusive

What do the screens show for `O=C(c1ccc(Cl)nc1)N1CCN(c2ccc3nnc(-c4ccccc4)n3n2)CC1`?
3T3 cytotox: inconclusive; HEK293 tox: inactive

How did O=C(Nc1cnc(-c2cccc(Cl)c2)nc1)c1nccc2ccccc12 do in these assays?
hNpr1 antagonist: inactive; GPT2 inhibitor: inactive; 3T3 cytotox: inconclusive; HEK293 tox: inconclusive; FLuc inh-1: inactive

Results for CC(=O)NCc1nnc2n1C(C(=O)NCc1ccccc1F)CC2 (configuration not stated) ?
GPT2 inhibitor: inactive; 3T3 cytotox: inactive; HEK293 tox: inactive

Results for Cc1ccc(CN2CCCN(Cc3ccncc3)C(c3ccccc3)CC(=O)NCC2)o1 (configuration not stated) ?
hNpr1 antagonist: inactive; GPT2 inhibitor: inactive; 3T3 cytotox: inconclusive; HEK293 tox: inconclusive; FLuc inh-1: inactive

How did O=[S+]([O-])(NC1CCN(c2ccc3nnc(-c4ccccc4)n3n2)C1)c1ccccc1 (configuration not stated) do in these assays?
3T3 cytotox: inactive; HEK293 tox: inconclusive

What do the screens show for `CCOc1ccc(Nc2nc(-c3ccccc3)no2)cc1`?
hNpr1 antagonist: 10µM; GPT2 inhibitor: inactive; 3T3 cytotox: 18µM; HEK293 tox: inactive; FLuc inh-1: 0.79µM; FLuc SDR no ATP: inactive; FLuc SDR ATP: inactive; FLuc inh-2: 5µM

How did COc1ccc(Cn2c(C3CCN(C(=O)Cc4ccc(C)cc4)CC3)n[nH]c2=O)cc1 do in these assays?
hNpr1 antagonist: inactive; GPT2 inhibitor: inactive; 3T3 cytotox: inconclusive; HEK293 tox: inactive; FLuc inh-1: inactive

How did Cc1cnc(CC2CCCN(C(=O)CCc3c[nH]c4ccccc34)C2)n1C(C)C (configuration not stated) do in these assays?
hNpr1 antagonist: inactive; GPT2 inhibitor: inactive; 3T3 cytotox: inactive; HEK293 tox: inconclusive; FLuc inh-1: 14µM; FLuc SDR no ATP: inactive; FLuc SDR ATP: inactive; FLuc inh-2: inactive

Results for Cc1cc(=O)n(CC(=O)Nc2ccc(Br)cc2)c(N(C)Cc2ccccc2)n1 ?
hNpr1 antagonist: inconclusive; GPT2 inhibitor: inactive; 3T3 cytotox: inconclusive; HEK293 tox: inconclusive; FLuc inh-1: inactive

How did O=C(c1ccc2nnc(-c3cccc(OC(F)(F)F)c3)n2c1)N1CCCC1 do in these assays?
GPT2 inhibitor: inactive; 3T3 cytotox: inconclusive; HEK293 tox: inactive

Results for CCOC(=O)c1ccc(NC2SC(=O)N(Cc3cccc(C(=O)O)c3)C2=O)cc1 (configuration not stated) ?
FLuc SDR no ATP: inactive; FLuc SDR ATP: inconclusive; FLuc inh-2: inconclusive

What do the screens show for `CC(=O)Nc1ccc(CNC[C@H]2COCc3nc4ccc(C)cc4n32)cc1`?
hNpr1 antagonist: inactive; GPT2 inhibitor: inactive; 3T3 cytotox: inconclusive; HEK293 tox: inactive; FLuc inh-1: inactive

Results for COCCn1c(=O)n([C@H]2CCCN(C(=O)CC3CCCCC3)C2)c2ncccc21 ?
hNpr1 antagonist: inactive; GPT2 inhibitor: inactive; 3T3 cytotox: inactive; HEK293 tox: inactive; FLuc inh-1: inactive

What do the screens show for `CN(C)CC1(O)CCCN(c2ncccc2C(N)=O)CC1` (configuration not stated)?
hNpr1 antagonist: inactive; GPT2 inhibitor: inactive; 3T3 cytotox: inactive; HEK293 tox: inactive; FLuc inh-1: inactive

How did Brc1ccccc1-n1ncc2c1ncn1nc(Cc3ccccc3)nc21 do in these assays?
FLuc SDR no ATP: inactive; FLuc SDR ATP: inactive; FLuc inh-2: inactive

What do the screens show for `COc1ccc(NC(=O)Nc2ccc(C)n(CC(=O)O)c2=O)cc1`?
hNpr1 antagonist: inactive; GPT2 inhibitor: inactive; 3T3 cytotox: inactive; HEK293 tox: inactive; FLuc inh-1: 3.98µM; FLuc SDR no ATP: 11.1µM; FLuc SDR ATP: inconclusive; FLuc inh-2: 9.89µM

How did CCOc1ccc(-c2cc3c(=O)n(CCNC(=O)c4cccc5[nH]ccc45)ccn3n2)cc1 do in these assays?
hNpr1 antagonist: inactive; GPT2 inhibitor: inactive; 3T3 cytotox: 28.2µM; HEK293 tox: 22.4µM; FLuc inh-1: 7.94µM; FLuc SDR no ATP: inconclusive; FLuc SDR ATP: inconclusive; FLuc inh-2: 5.56µM

What do the screens show for `Cc1ccc(-c2noc(-c3ccccc3Br)n2)cc1`?
FLuc SDR no ATP: inconclusive; FLuc SDR ATP: inconclusive; FLuc inh-2: 1.6µM

How did NC(=O)CC1CCN(c2ncnc3c2cnn3-c2ccccc2)CC1 do in these assays?
FLuc SDR no ATP: inactive; FLuc SDR ATP: inactive; FLuc inh-2: inactive

Results for COc1ccccc1-c1nnc2ccc(C(=O)NCc3ccccc3)cn12 ?
GPT2 inhibitor: inactive; 3T3 cytotox: inactive; HEK293 tox: inactive

How did Cn1nc(C(=O)N2CCN(c3cc(-c4ccccc4)[nH]n3)CC2)c2ccccc21 do in these assays?
hNpr1 antagonist: inactive; GPT2 inhibitor: inactive; 3T3 cytotox: inconclusive; HEK293 tox: inconclusive; FLuc inh-1: inactive

What do the screens show for `COc1ccc(C(=O)N2CC3(Cc4ccccc4N([S+](C)(=O)[O-])C3)C2)cc1`?
hNpr1 antagonist: inactive; GPT2 inhibitor: inactive; 3T3 cytotox: inactive; HEK293 tox: inconclusive; FLuc inh-1: inactive
